Source: PubChem BioAssay (NCI)
Compounds without any hit were thinned out: in the full panel of roughly 83,000, 20% have a hit.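 Negative percent growth values reflect cell death: -40 means 40% of the cells present at the start died, and -100 means all died.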 The source made the active and inactive calls. How the source made its calls: active means growth percent below 10; inactive means the rest.

Each compound was assayed on LOX IMVI melanoma (assay: NCI-60 one-dose screen, 48 h (100 = growth as untreated, 0 = no growth, -100 = all killed)). Details: 10 µM unless noted.

Question: Which growth does the source give for `COc1ccc(/C=C/c2nc(Nc3ccc(S(=O)(=O)Nc4cc(C)on4)cc3)c3ccccc3n2)cc1` here?
Answer: 31.5% (inactive)

Question: With `NS(=O)(=O)c1ccc(CCN2C(=O)c3cc(Cl)c(Cl)cc3C2=O)cc1` as the compound, how does the growth read?
Answer: 98.2% (inactive)

Question: Which growth does the source give for `C/C=C(\C)C(=O)NC1=CC[C@@]2(C)C(=CCC3C2CC[C@@]2(C)C3CC[C@@H]2C(C)N(C)C)C1=O` (some centres undefined) here?
Answer: -53.2% (active)

Question: `O=c1c2c(c(=O)n1O)c1c3ccc[nH]c3nc1c1nc3[nH]cccc3c12` was tested. Which growth did it give?
Answer: 72.6% (inactive)

Question: `Cc1ccc(C(=O)/C(=C\c2ccc([N+](=O)[O-])cc2)S(=O)Cc2ccc(F)cc2)cc1` (centres undefined) was tested. Which growth did it give?
Answer: -39% (active)

Question: Which growth does the source give for `O=C(Nc1ncc(Cc2cc(Cl)ccc2Cl)s1)c1cccs1` here?
Answer: 43.3% (inactive)

Question: For `O=C(C[n+]1cccc2ccccc21)c1ccc(O)c(O)c1`, which growth is on record?
Answer: 28.3% (inactive)

Question: Which growth does the source give for `OCc1cnccc1NCCCCOc1ccc(Oc2ccccc2)cc1` here?
Answer: 45.9% (inactive)

Question: For `Oc1cccc(CCc2ccc(Oc3cc(CCc4cccc(O)c4)cc(O)c3O)cc2)c1`, which growth is on record?
Answer: 62.7% (inactive)

Question: Which growth does the source give for `CC/C(=C\c1ccc(OC)cc1)C(=O)c1ccc(OC)cc1` here?
Answer: 95.1% (inactive)

Question: With `CN1C(N2CCN(S(=O)(=O)c3ccccc3)CC2)=NS(=O)(=O)c2ccccc21` as the compound, how does the growth read?
Answer: 96% (inactive)

Question: For `O=C1Nc2ccc(F)cc2/C1=C\c1c(-c2ccccc2)nc2ccccn12`, which growth is on record?
Answer: 64.1% (inactive)

Question: `O=C(Cn1c(C(=O)c2ccccc2)nc2ccccc21)c1ccc(F)cc1` was tested. Which growth did it give?
Answer: 61.3% (inactive)

Question: For `COc1ccc(C(=O)c2nc3ccccc3n2CC(=O)c2ccc(Cl)cc2)cc1`, which growth is on record?
Answer: 39.2% (inactive)
